Outcome and AC50 data for three compounds are collected here from PubChem BioAssay (EPA / NIEHS).

Common to all, as to settings: mRNA level, 48 h; actives raise or lower the signal
Read-out in assay [1]: Alkaline Phosphatase, Placental (ALPP) gene, ALPP (gene 250)
Kind of assay: LTEA_HepaRG_ALPP: Life Technologies and Expression Analysis (LTEA) Assay for Alkaline Phosphatase, Placental (ALPP) gene using HepaRG (AID 2283468). The gist of the method:
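Using human liver HepaRG cells, chemicals are tested in duplicate over 48 h at half-log concentrations topping at 100 uM; phenobarbital 1 mM serves as induction control. ALPP mRNA change by qRT-PCR, bidirectional fit against vehicle.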

Read-out in assay [2]: Bcl-2 (BAD) gene, BAD (gene 572)
Kind of assay: LTEA_HepaRG_BAD: Life Technologies and Expression Analysis (LTEA) Assay for Bcl-2 (BAD) gene using HepaRG (AID 2283469). The gist of the method: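 BAD transcript change, measured by qRT-PCR against three housekeeping genes and fitted in both directions relative to 0.5% DMSO, after 48 h chemical treatment of human HepaRG liver cells at concentrations up to 100 uM.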

Read-out in assay [3]: Bcl-2 (BAX) gene, BAX (gene 581)
Put plainly: LTEA_HepaRG_BAX: Life Technologies and Expression Analysis (LTEA) Assay for Bcl-2 (BAX) gene using HepaRG (AID 2283470). The gist of the method:
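Differentiated HepaRG cells exposed 48 h in serum-free induction medium, eight half-log concentrations from 100 uM, in duplicate, 0.5% DMSO vehicle. BAX mRNA by TaqMan qRT-PCR, normalised to ACTB, GAPDH and POLR2A.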

Read-out in assay [4]: adenosine kinase (ADK) gene, ADK (gene 132)
Put plainly: LTEA_HepaRG_ADK: Life Technologies and Expression Analysis (LTEA) Assay for adenosine kinase (ADK) gene using HepaRG (AID 2283471). The gist of the method:
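Read-out is ADK transcript level measured by qRT-PCR and normalised to three housekeeping genes. Cells are human HepaRG, dosed for 48 h at up to 100 uM in 0.5% DMSO. Gain or loss of signal is fitted against DMSO controls.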

Read-out in assay [5]: Alpha-fetoprotein (AFP) gene, AFP (gene 174)
Kind of assay: LTEA_HepaRG_AFP: Life Technologies and Expression Analysis (LTEA) Assay for Alpha-fetoprotein (AFP) gene using HepaRG (AID 2283472). The gist of the method:
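Differentiated human HepaRG cells exposed 48 h in serum-free induction medium, 8-point half-log series from 100 uM in 0.5% DMSO, duplicate. AFP mRNA by qRT-PCR, normalized to ACTB, GAPDH, POLR2A; bidirectional fit vs DMSO.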

Read-out in a further assay: BCL2L11 (gene 10018)
Put plainly: LTEA_HepaRG_BCL2L11: Life Technologies and Expression Analysis (LTEA) Assay for Bcl-2 (BCL2L11) gene using HepaRG (AID 2283473). The gist of the method: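 Human hepatic HepaRG cultures are treated 48 h with test chemicals (maximum 100 uM, 0.5% DMSO vehicle). Expression of BCL2L11 is measured by qRT-PCR against ACTB, GAPDH and POLR2A, with activity in either direction scored relative to vehicle.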

Read-out in assay [6]: Apolipoprotein A-V (APOA5) gene, APOA5 (gene 116519)
Put plainly: LTEA_HepaRG_APOA5: Life Technologies and Expression Analysis (LTEA) Assay for Apolipoprotein A-V (APOA5) gene using HepaRG (AID 2283474). The gist of the method:
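Concentration-response of APOA5 expression in HepaRG: eight half-log doses to 100 uM, 48 h, qRT-PCR normalized to ACTB/GAPDH/POLR2A, bidirectional fitting with 0.5% DMSO as baseline.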

Read-out in assay [7]: Apoptosis regulator Bcl-2 (Homo sapiens) (UniProt P10415)
Kind of assay: LTEA_HepaRG_BCL2: Life Technologies and Expression Analysis (LTEA) Assay for Bcl-2 gene using HepaRG (AID 2283475). The gist of the method:
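Differentiated human HepaRG cells in serum-free induction medium exposed 48 h, in duplicate, to 8-point half-log series from 100 uM in 0.5% DMSO. BCL2 mRNA by qRT-PCR (TaqMan/Fluidigm), normalized to ACTB, GAPDH, POLR2A; bidirectional fit against DMSO.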

Read-out in assay [8]: Bcl-2 (BID) gene, BID (gene 637)
Kind of assay: LTEA_HepaRG_BID: Life Technologies and Expression Analysis (LTEA) Assay for Bcl-2 (BID) gene using HepaRG (AID 2283476). The gist of the method:
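Gene expression by qRT-PCR in HepaRG cells after 48 h exposure, duplicate wells, eight half-log concentrations topping at 100 uM in 0.5% DMSO. Normalized to ACTB, GAPDH, POLR2A; bidirectional fitting relative to DMSO.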

Read-out in another assay: Caspase-3 (Homo sapiens) (UniProt P42574)
Put plainly: LTEA_HepaRG_CASP3: Life Technologies and Expression Analysis (LTEA) Assay for cysteine-aspartic acid protease (CASP3) using HepaRG (AID 2283477). The gist of the method:
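Transcript-level assay: CASP3 mRNA in human HepaRG after 48 h treatment, eight half-log concentrations from 100 uM in 0.5% DMSO, quantified by qRT-PCR.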

Read-out in assay [9]: Cytochrome P450 (CYP24A1), CYP24A1 (gene 1591)
Put plainly: LTEA_HepaRG_CYP24A1: Life Technologies and Expression Analysis (LTEA) Assay for Cytochrome P450 (CYP24A1) using HepaRG (AID 2283478). The gist of the method: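 Gene expression of CYP24A1 by TaqMan qRT-PCR in HepaRG after 48 h treatment, highest concentration 100 uM; activity fitted in both directions relative to DMSO vehicle.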

Read-out in assay [10]: Cytochrome P450 (CYP1A2), CYP1A2 (gene 1544)
Kind of assay: LTEA_HepaRG_CYP1A2: Life Technologies and Expression Analysis (LTEA) Assay for Cytochrome P450 (CYP1A2) using HepaRG (AID 2283479). The gist of the method:
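In duplicate wells, HepaRG cultures maintained in 0.5% DMSO were treated 48 h across an 8-point, half-log series topping at 100 uM; phenobarbital (1 mM) served as induction control. Expression was read by qRT-PCR.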

Read-out in assay [11]: cysteine-aspartic acid protease (CASP8), CASP8 (gene 841)
Kind of assay: LTEA_HepaRG_CASP8: Life Technologies and Expression Analysis (LTEA) Assay for cysteine-aspartic acid protease (CASP8) using HepaRG (AID 2283480). The gist of the method: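 HepaRG, 48 h exposure, duplicate wells; 8 conc, half-log from 100 uM, 0.5% DMSO. Serum-free induction medium. CASP8 mRNA by TaqMan qRT-PCR, norm. ACTB/GAPDH/POLR2A; gain/loss fitted vs DMSO.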

Read-out in assay [12]: Cytochrome P450 (CYP2B6), CYP2B6 (gene 1555)
Put plainly: LTEA_HepaRG_CYP2B6: Life Technologies and Expression Analysis (LTEA) Assay for Cytochrome P450 (CYP2B6) using HepaRG (AID 2283481). The gist of the method:
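Human HepaRG, 48 h dosing, 0.5% DMSO vehicle, top dose 100 uM. CYP2B6 transcript by qRT-PCR, housekeeping-normalized, bidirectional curve fit.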

Read-out in assay [13]: Cytochrome P450 2C19 (Homo sapiens) (UniProt P33261)
Put plainly: LTEA_HepaRG_CYP2C19: Life Technologies and Expression Analysis (LTEA) Assay for CYP2C19 using HepaRG (AID 2283482). The gist of the method:
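Endpoint: CYP2C19 mRNA change, bidirectional fit vs 0.5% DMSO. Cells: HepaRG, 48 h exposure, eight-point series topping at 100 uM. Quantitation: qRT-PCR normalized to ACTB, GAPDH, POLR2A.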

Read-out in a further assay: CYP2C8 (gene 1558)
Kind of assay: LTEA_HepaRG_CYP2C8: Life Technologies and Expression Analysis (LTEA) Assay for CYP2C8 using HepaRG (AID 2283483). The gist of the method: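 CYP2C8 mRNA induction or loss, by qRT-PCR normalized to ACTB/GAPDH/POLR2A, is read in HepaRG cells after 48 h treatment. Concentrations run from 100 uM down in half-log dilutions, with 0.5% DMSO as vehicle and baseline.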

Read-out in another assay: CYP2C9 (gene 1559)
Kind of assay: LTEA_HepaRG_CYP2C9: Life Technologies and Expression Analysis (LTEA) Assay for CYP2C9 using HepaRG (AID 2283484). The gist of the method: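 Cells plated 48 h, switched to serum-free induction medium, then treated in duplicate for 48 h at eight concentrations (max 100 uM, 0.5% DMSO). RNA then analysed by qRT-PCR for CYP2C9; curves fitted in both directions relative to DMSO.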

Read-out in another assay: CYP2E1 (gene 1571)
Kind of assay: LTEA_HepaRG_CYP2E1: Life Technologies and Expression Analysis (LTEA) Assay for CYP2E1 using HepaRG (AID 2283485). The gist of the method:
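HepaRG cells, plated 48 h, then exposed 48 h in serum-free induction medium to eight half-log concentrations from 100 uM in 0.5% DMSO, duplicate. CYP2E1 mRNA by qRT-PCR, normalized to ACTB/GAPDH/POLR2A; bidirectional fit versus DMSO.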

Read-out in a further assay: CYP4A11 (gene 1579)
Kind of assay: LTEA_HepaRG_CYP4A11: Life Technologies and Expression Analysis (LTEA) Assay for CYP4A11 using HepaRG (AID 2283486). The gist of the method: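 Human hepatic HepaRG cultures receive duplicate 48 h exposures across a concentration-response series topping at 100 uM. Expression changes in CYP4A11 are measured by qRT-PCR relative to DMSO controls.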

Read-out in assay [14]: Cytochrome P450 3A4 (Homo sapiens) (UniProt P08684)
Kind of assay: LTEA_HepaRG_CYP3A4: Life Technologies and Expression Analysis (LTEA) Assay for CYP3A4 using HepaRG (AID 2283487). The gist of the method:
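HepaRG, 48 h exposure, 8-pt CRC from 100 uM (half-log), 0.5% DMSO, duplicates; serum-free induction medium. Readout: CYP3A4 mRNA, qRT-PCR, ACTB/GAPDH/POLR2A normalization. Bidirectional fit vs DMSO.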

Structures are written as SMILES. The source made the active and inactive calls. The calls were made as follows: active = hit-call score of the fitted dose curve at least 0.9, where 1 is the maximum; inactive = score below 0.9.

Sequence of Caspase-3 (Homo sapiens) (P42574 whole entry, looked up): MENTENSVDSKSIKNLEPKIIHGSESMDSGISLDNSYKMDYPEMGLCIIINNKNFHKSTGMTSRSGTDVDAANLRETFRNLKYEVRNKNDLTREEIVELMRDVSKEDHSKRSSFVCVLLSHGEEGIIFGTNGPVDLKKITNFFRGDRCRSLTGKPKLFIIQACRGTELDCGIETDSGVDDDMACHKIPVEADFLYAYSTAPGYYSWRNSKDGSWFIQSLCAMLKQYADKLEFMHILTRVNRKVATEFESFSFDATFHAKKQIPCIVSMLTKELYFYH
Sequence of Apoptosis regulator Bcl-2 (Homo sapiens) (P10415 whole entry, looked up): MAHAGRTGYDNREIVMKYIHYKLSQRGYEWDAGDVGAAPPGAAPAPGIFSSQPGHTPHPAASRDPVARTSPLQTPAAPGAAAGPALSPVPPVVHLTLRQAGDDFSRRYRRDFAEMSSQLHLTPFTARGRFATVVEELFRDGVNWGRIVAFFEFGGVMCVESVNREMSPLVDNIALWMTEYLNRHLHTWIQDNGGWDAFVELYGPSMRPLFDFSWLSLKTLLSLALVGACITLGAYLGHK
Sequence of Cytochrome P450 3A4 (Homo sapiens) (P08684 whole entry, looked up): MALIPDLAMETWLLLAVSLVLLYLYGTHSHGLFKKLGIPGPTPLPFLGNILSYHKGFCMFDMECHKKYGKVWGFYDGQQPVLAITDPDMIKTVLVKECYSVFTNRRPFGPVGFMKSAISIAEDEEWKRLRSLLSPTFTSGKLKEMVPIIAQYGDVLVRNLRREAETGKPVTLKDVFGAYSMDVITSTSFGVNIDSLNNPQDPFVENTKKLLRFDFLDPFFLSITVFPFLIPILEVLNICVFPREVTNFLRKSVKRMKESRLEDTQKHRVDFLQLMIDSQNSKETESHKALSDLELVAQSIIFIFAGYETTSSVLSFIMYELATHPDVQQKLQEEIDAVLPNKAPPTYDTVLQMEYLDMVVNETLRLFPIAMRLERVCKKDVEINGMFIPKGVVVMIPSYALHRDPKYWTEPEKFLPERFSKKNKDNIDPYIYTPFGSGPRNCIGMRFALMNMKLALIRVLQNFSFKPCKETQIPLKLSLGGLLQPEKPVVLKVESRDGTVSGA
Sequence of Cytochrome P450 2C19 (Homo sapiens) (P33261 whole entry, looked up): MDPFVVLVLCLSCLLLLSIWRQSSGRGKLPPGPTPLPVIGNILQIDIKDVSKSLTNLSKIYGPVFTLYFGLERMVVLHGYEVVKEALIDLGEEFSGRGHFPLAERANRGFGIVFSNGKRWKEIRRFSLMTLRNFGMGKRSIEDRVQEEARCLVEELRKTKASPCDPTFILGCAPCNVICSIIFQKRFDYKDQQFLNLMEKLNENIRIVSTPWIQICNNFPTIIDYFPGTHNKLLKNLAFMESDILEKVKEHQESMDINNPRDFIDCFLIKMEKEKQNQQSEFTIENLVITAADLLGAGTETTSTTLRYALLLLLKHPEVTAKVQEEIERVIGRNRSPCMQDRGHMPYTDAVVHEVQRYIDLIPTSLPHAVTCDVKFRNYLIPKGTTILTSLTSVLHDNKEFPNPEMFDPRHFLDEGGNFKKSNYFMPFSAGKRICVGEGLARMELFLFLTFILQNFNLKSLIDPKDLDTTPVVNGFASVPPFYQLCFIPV

Turning to `CCC(C)(CC)c1cc(NC(=O)c2c(OC)cccc2OC)on1`, the compound was called inactive (in [1]; in assay [2]; in assay [3]; in [4]; in the assay with BCL2L11 (gene 10018); in assay [6]). Also, the call (in assay [7]; in [8]; with Caspase-3 (Homo sapiens); in assay [9]; in assay [11]; in the assay with CYP2C9 (gene 1559)) was inactive. The AC50 in [5] is 28.9 µM (active); in assay [10], 10.3 µM (active); in assay [12], 3.2 µM (active); in [13], 2.36 µM (active); with CYP2C8 (gene 1558), 3.26 µM (active); with CYP2E1 (gene 1571) it was 15 µM (active). Besides, the AC50 in the assay with CYP4A11 (gene 1579) is 26.2 µM (active); in [14], 0.541 µM (active).
In the case of `NS(=O)(=O)C(F)(F)C(F)(F)C(F)(F)C(F)(F)C(F)(F)C(F)(F)C(F)(F)C(F)(F)F`, the compound was classed as inactive in assay [1], in assay [3], in assay [8] and in assay [9]. In addition, the AC50 in assay [2] is 17.6 µM (active); in assay [4], 4.81 µM (active); in assay [5] it was 11.4 µM (active); in the assay with BCL2L11 (gene 10018), 4.05 µM (active); in assay [6] it was 10 µM (active); in [7] it was 2.79 µM (active). In addition, the AC50 is 3.73 µM (active) with Caspase-3 (Homo sapiens); 5 µM (active) in [10]; 12.9 µM (active) in assay [11]; 9.56 µM (active) in assay [12]; 9.68 µM (active) in assay [13]; 11.1 µM (active) with CYP2C8 (gene 1558). Further, the AC50 is 12.7 µM (active) with CYP2C9 (gene 1559), 6.73 µM (active) with CYP2E1 (gene 1571), 12.6 µM (active) with CYP4A11 (gene 1579) and 10.7 µM (active) in assay [14].
Consider `CCCCCCOC(=O)c1ccccc1C(=O)OCCCCCC`, for which the outcome (in [1]; in assay [2]; in assay [3]; in assay [4]; in assay [5]; in the assay with BCL2L11 (gene 10018)) was inactive. In addition, the compound was classed as inactive (in assay [6]; in assay [7]; in assay [8]; with Caspase-3 (Homo sapiens); in [9]; in assay [11]). In addition, the outcome (in [12]; in assay [13]; with CYP2C8 (gene 1558); with CYP2C9 (gene 1559); with CYP2E1 (gene 1571); in assay [14]) was inactive. For the same compound, the AC50 in assay [10] was 50 µM (active); in the assay with CYP4A11 (gene 1579) it was 74.7 µM (active).

In general, AC50 refers to the midpoint of the concentration-response curve, whichever way the signal moves.
